Experimental data reported in PubChem BioAssay (EPA / NIEHS).
Where “and” joins values, the source holds several entries; their conditions need not be identical. Equal values may be shown once. Where a structure was tested more than once in an assay, its records may differ in their call. Calls of active or inactive are those of the source. Rule for the calls: active = hit-call score of the fitted dose curve at least 0.9, where 1 is the maximum; inactive = score below 0.9.

How the values were obtained:
[1] = read-out: Vascular cell adhesion molecule 1 (VCAM1), VCAM1 (gene 7412); assay: BSK_hDFCGF_VCAM1: BioMAP Diversity Plus: hDFCGF Assay for Vascular cell adhesion molecule 1 (VCAM1) Biomarker Activity (AID 2283065); details: primary human foreskin fibroblasts; actives raise or lower the signal;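 for AC50: VCAM-1 protein level quantified by ELISA after 24 h chemical exposure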
Procedure, shortened: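 Measured after 24 h chemical treatment of primary human skin fibroblasts, VCAM-1 was detected by ELISA and concentration-response analysed in both directions versus DMSO vehicle.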

[2] = read-out: Plasminogen activator inhibitor-1 (PAI1), SERPINE1 (gene 5054); assay: BSK_hDFCGF_PAI1: BioMAP Diversity Plus: hDFCGF Assay for Plasminogen activator inhibitor-1 (PAI1) Biomarker Activity (AID 2283066); details: primary human foreskin fibroblasts; actives raise or lower the signal
Procedure, shortened: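 Human skin fibroblast cultures receive chemical for 24 h before PAI-1 is measured by ELISA; signal changes are fitted bidirectionally against DMSO-treated wells.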

[3] = read-out: Intercellular Adhesion Molecule 1 (ICAM1), ICAM1 (gene 3383); assay: BSK_KF3CT_ICAM1: BioMAP Diversity Plus: KF3CT Assay for Intercellular Adhesion Molecule 1 (ICAM1) Biomarker Activity (AID 2283067); details: primary human keratinocytes with fibroblasts; actives raise or lower the signal
Procedure, shortened: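 Bidirectional curve fitting against a DMSO baseline was applied to ICAM-1 ELISA signal from primary human skin co-cultures harvested 24 h after treatment, with SRB staining of parallel wells for overt cytotoxicity.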

[4] = read-out: Interferon-gamma inducible Protein 10 (IP10), CXCL10 (gene 3627); assay: BSK_KF3CT_IP10: BioMAP Diversity Plus: KF3CT Assay for Interferon-gamma inducible Protein 10 (IP10) Biomarker Activity (AID 2283068); details: primary human keratinocytes with fibroblasts; actives raise or lower the signal
Procedure, shortened: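 In a primary skin co-culture of keratinocytes and fibroblasts, IP-10 is quantified by ELISA at 24 h after dosing. SRB staining of parallel wells monitors overt toxicity. Curves are fitted both directions against DMSO.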

[5] = BSK_KF3CT_SRB: Viability Assessment in the BioMAP Diversity Plus: KF3CT Assay (AID 2283069); details: primary human keratinocytes with fibroblasts;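 note: total protein by sulforhodamine B staining as a cytotoxicity measure; read 24 h after compound addition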
Procedure, shortened: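 Cytotoxicity was gauged by SRB staining (0.1% SRB, 10% TCA fixation, 560 nm) of parallel cultures at 24 h. The cells were primary human skin keratinocytes co-cultured with fibroblasts, and activity was fitted in both directions against DMSO.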

[6] = read-out: Interleukin-1 alpha (IL1a), IL1A (gene 3552); assay: BSK_KF3CT_IL1a: BioMAP Diversity Plus: KF3CT Assay for Interleukin-1 alpha (IL1a) Biomarker Activity (AID 2283070); details: primary human keratinocytes with fibroblasts; actives raise or lower the signal
Procedure, shortened: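 IL-1a was detected by ELISA 24 h after chemical treatment of a co-culture of human skin keratinocytes and foreskin fibroblasts. Gain or loss of signal was fitted against the DMSO baseline.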

[7] = read-out: TIMP metallopeptidase inhibitor 2 (TIMP2), TIMP2 (gene 7077); assay: BSK_KF3CT_TIMP2: BioMAP Diversity Plus: KF3CT Assay for TIMP metallopeptidase inhibitor 2 (TIMP2) Biomarker Activity (AID 2283071); details: primary human keratinocytes with fibroblasts; actives raise or lower the signal
Procedure, shortened: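 Measurements come from ELISA detection of TIMP-2 at 24 hours in a dosed human keratinocyte and foreskin fibroblast co-culture. DMSO serves as negative control and baseline.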

[8] = read-out: Transforming growth factor beta 1 (TGFb1), TGFB1 (gene 7040); assay: BSK_KF3CT_TGFb1: BioMAP Diversity Plus: KF3CT Assay for Transforming growth factor beta 1 (TGFb1) Biomarker Activity (AID 2283072); details: primary human keratinocytes with fibroblasts; actives raise or lower the signal
Procedure, shortened: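 TGF-b1 ELISA on a 24 h dosed co-culture of human keratinocytes and foreskin fibroblasts; cytotoxicity tracked in parallel cultures by SRB staining.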

[9] = read-out: C-C motif chemokine 2 (Homo sapiens) (UniProt P13500); assay: BSK_KF3CT_MCP1: BioMAP Diversity Plus: KF3CT Assay for Monocyte Chemoattractant Protein 1 (MCP1/CCL2) Biomarker Activity (AID 2283073); details: primary human keratinocytes with fibroblasts; actives raise or lower the signal
Procedure, shortened: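 Biomarker MCP-1 is measured by ELISA in primary human keratinocytes co-cultured with foreskin fibroblasts, 24 h after chemical treatment; DMSO serves as the negative control and activity baseline.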

[10] = read-out: Matrix Metallopeptidase 9 (MMP9), MMP9 (gene 4318); assay: BSK_KF3CT_MMP9: BioMAP Diversity Plus: KF3CT Assay for Matrix Metallopeptidase 9 (MMP9) Biomarker Activity (AID 2283074); details: primary human keratinocytes with fibroblasts; actives raise or lower the signal;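 for AC50: MMP9 protein level quantified by ELISA in the co-culture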
Procedure, shortened: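 MMP-9 quantified by ELISA after 24 h chemical treatment of primary human skin keratinocyte/fibroblast co-cultures; gain or loss fitted against DMSO, with parallel SRB staining (0.1% SRB, 560 nm) for overt cytotoxicity.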

[11] = read-out: urokinase plasminogen activator (uPA), PLAU (gene 5328); assay: BSK_KF3CT_uPA: BioMAP Diversity Plus: KF3CT Assay for urokinase plasminogen activator (uPA) Biomarker Activity (AID 2283075); details: primary human keratinocytes with fibroblasts; actives raise or lower the signal
Procedure, shortened: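 ELISA read-out of uPA 24 h after dosing human skin keratinocytes co-cultured with foreskin fibroblasts. Signal change fitted both ways relative to DMSO; sulforhodamine B on parallel cultures marks overt cytotoxicity.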

[12] = read-out: CD40, CD40 (gene 958); assay: BSK_LPS_CD40: BioMAP Diversity Plus: LPS Assay for CD40 Biomarker Activity (AID 2283076); details: primary human HUVEC with PBMC; actives raise or lower the signal
Procedure, shortened: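 Using a multiplexed primary human co-culture (umbilical vein endothelium plus PBMC), CD40 was read by ELISA 24 h after dosing, with cytotoxicity tracked by sulforhodamine B staining of parallel cultures and activity fitted bidirectionally versus DMSO.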

[13] = read-out: E-selectin (Homo sapiens) (UniProt P16581); assay: BSK_LPS_Eselectin: BioMAP Diversity Plus: LPS Assay for Eselectin Biomarker Activity (AID 2283077); details: primary human HUVEC with PBMC; actives raise or lower the signal
Procedure, shortened: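 Dose chemical onto LPS-driven HUVEC/PBMC co-culture; after 24 h, run ELISA for E-selectin; fit up- and down-going responses relative to DMSO control.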

[14] = read-out: Interleukin-8 (IL8), CXCL8 (gene 3576); assay: BSK_LPS_IL8: BioMAP Diversity Plus: LPS Assay for Interleukin-8 (IL8) Biomarker Activity (AID 2283078); details: primary human HUVEC with PBMC; actives raise or lower the signal
Procedure, shortened: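 In this LPS system, chemical-treated human umbilical vein endothelium/PBMC co-cultures were harvested at 24 h for IL-8 ELISA.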

[15] = BSK_LPS_SRB: Viability Assessment in the BioMAP Diversity Plus: LPS Assay (AID 2283079); details: primary human HUVEC with PBMC;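 note: total protein by sulforhodamine B absorbance as a cytotoxicity measure; measured one day after compound addition; fitted in both directions against DMSO so loss or gain of signal counts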
Procedure, shortened: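 Cytotoxicity endpoint in human endothelial–PBMC co-culture: 24 h exposure, then SRB (0.1%) staining, 560 nm read.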

[16] = read-out: Interleukin-1 alpha (IL1a), IL1A (gene 3552); assay: BSK_LPS_IL1a: BioMAP Diversity Plus: LPS Assay for Interleukin-1 alpha (IL1a) Biomarker Activity (AID 2283080); details: primary human HUVEC with PBMC; actives raise or lower the signal
Procedure, shortened: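 Primary human HUVEC and PBMC co-culture stimulated with LPS is dosed and harvested at 24 h. Both increases and decreases in ELISA-measured IL-1a are scored relative to DMSO.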

[17] = read-out: Monocyte Chemoattractant Protein-1 (MCP1), CCL2 (gene 6347); assay: BSK_LPS_MCP1: BioMAP Diversity Plus: LPS Assay for Monocyte Chemoattractant Protein-1 (MCP1) Biomarker Activity (AID 2283081); details: primary human HUVEC with PBMC; actives raise or lower the signal;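 for AC50: secreted MCP-1 protein quantified by ELISA in culture supernatant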
Procedure, shortened: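 Values derive from bidirectional fitting against DMSO of ELISA-measured MCP-1 in a human primary endothelial and mononuclear cell co-culture, 24 h after chemical addition under LPS activation.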

[18] = BSK_LPS_PGE2: BioMAP Diversity Plus: LPS Assay for Prostaglandin E2 (PGE2) Biomarker Activity (AID 2283082); details: primary human HUVEC with PBMC; actives raise or lower the signal;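 for AC50: secreted prostaglandin E2 measured by ELISA in LPS-stimulated co-culture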
Procedure, shortened: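 Primary human endothelial cells and blood mononuclear cells, co-cultured with LPS, receive test chemical; PGE2 ELISA follows at 24 h, with SRB-stained parallel cultures flagging cytotoxicity.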

[19] = read-out: Tissue Factor, F3 (gene 2152); assay: BSK_LPS_TissueFactor: BioMAP Diversity Plus: LPS Assay for Tissue Factor Biomarker Activity (AID 2283084); details: primary human HUVEC with PBMC; actives raise or lower the signal
Procedure, shortened: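 Read-out: CD142 ELISA, 24 h. System: LPS-driven human endothelial/PBMC co-culture. Analysis: up- or down-signal fitted against DMSO.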

[20] = read-out: Macrophage colony-stimulating factor (MCSF), CSF1 (gene 1435); assay: BSK_LPS_MCSF: BioMAP Diversity Plus: LPS Assay for Macrophage colony-stimulating factor (MCSF) Biomarker Activity (AID 2283083); details: primary human HUVEC with PBMC; actives raise or lower the signal
Procedure, shortened: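 Bidirectional fit versus DMSO of ELISA-measured M-CSF in co-cultured human umbilical vein endothelial cells and PBMC, sampled 24 h after dosing.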

Measured: AC50

E-selectin (Homo sapiens), sequence (P16581 whole entry, looked up): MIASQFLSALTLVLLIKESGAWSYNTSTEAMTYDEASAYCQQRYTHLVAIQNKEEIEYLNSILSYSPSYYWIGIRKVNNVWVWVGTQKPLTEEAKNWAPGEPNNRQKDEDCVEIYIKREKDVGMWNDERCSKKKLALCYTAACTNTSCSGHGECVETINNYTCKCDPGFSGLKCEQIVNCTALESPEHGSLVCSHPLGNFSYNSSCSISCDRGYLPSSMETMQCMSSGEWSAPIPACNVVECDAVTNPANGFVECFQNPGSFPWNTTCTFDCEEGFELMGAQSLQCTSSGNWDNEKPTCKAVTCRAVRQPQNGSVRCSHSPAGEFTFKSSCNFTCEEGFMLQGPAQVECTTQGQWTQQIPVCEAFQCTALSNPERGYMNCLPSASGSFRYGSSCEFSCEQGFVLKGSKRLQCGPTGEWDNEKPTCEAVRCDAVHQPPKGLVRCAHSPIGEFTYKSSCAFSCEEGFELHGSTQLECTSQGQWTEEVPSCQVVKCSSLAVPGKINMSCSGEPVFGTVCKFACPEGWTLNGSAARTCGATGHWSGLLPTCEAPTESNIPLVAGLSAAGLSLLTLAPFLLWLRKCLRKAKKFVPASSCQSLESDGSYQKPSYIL

Nc1ccc(-c2ccc(N)c(Cl)c2)cc1Cl
active: [10] 4.21 µM | [15] 7.78 µM
not listed: [20]
inactive: all other assays above

CC12CC1(C)C(=O)N(c1cc(Cl)cc(Cl)c1)C2=O (stereo not drawn)
not listed: [20]
inactive: all other assays above

O=C(O)C(F)(F)C(F)(F)C(F)(F)C(F)(F)C(F)(F)C(F)(F)F
active: [14] 14.6 µM and 30 µM
inactive: [1] | [2] | [3] | [4] | [5] | [6] | [7] | [8] | [9] | [10] | [11] | [12] | [13] | [14] | [15] | [16] | [17] | [18] | [20] | [19]

COP(=S)(OC)Oc1ccc(Sc2ccc(OP(=S)(OC)OC)cc2)cc1
active: [2] 0.382 µM | [4] 20 µM | [10] 10.4 µM | [12] 20 µM | [14] 3.97 µM | [15] 13.7 µM | [16] 31 µM | [17] 12.5 µM | [18] 9.58 µM | [20] 20 µM
inactive: all other assays above

COP(=S)(OC)Oc1c(Cl)cc(C)cc1Cl
active: [1] 20 µM | [10] 20 µM | [15] 27.7 µM | [16] 0.108 µM
inactive: all other assays above

O=C(O)CCC(F)(C(F)(F)F)C(F)(F)F
active: [1] 7.04 µM
inactive: [1] | [2] | [3] | [5] | [6] | [7] | [9] | [10] | [11] | [12] | [13] | [14] | [15] | [16] | [17] | [18] | [19]

CCCCCCCCc1ccc(O)cc1
active: [1] 27.9 µM | [2] 14 µM | [3] 31.2 µM | [4] 29.5 µM | [5] 27.7 µM | [6] 25 µM | [7] 30 µM | [8] 22.4 µM | [10] 28.8 µM | [11] 31.6 µM | [12] 31.5 µM | [13] 37.8 µM | [14] 36.5 µM | [15] 34.1 µM | [16] 31 µM | [17] 37.4 µM | [18] 3.96 µM | [19] 38.1 µM

CC(C)(OO)c1ccccc1
active: [1] 28.6 µM | [2] 30.4 µM
not listed: [20]
inactive: all other assays above

CCC(=O)C(CC(C)N(C)C)(c1ccccc1)c1ccccc1 (stereo not drawn)
inactive: all assays above

CCOP(=S)(OCC)Oc1nc(Cl)c(Cl)cc1Cl
active: [1] 7.1 µM | [2] 13.3 µM | [12] 20 µM
not listed: [20]
inactive: all other assays above

COP(=S)(OC)Oc1cc(Cl)c(Cl)cc1Cl
active: [1] 25.4 µM | [7] 32.2 µM | [8] 36.3 µM
inactive: all other assays above

CCOP(=S)(OCC)SCSP(=S)(OCC)OCC
active: [20] 2.72 µM
inactive: all other assays above
